The full ranking holds about 33,000 sequences; the median of “E-score (-0.5 to 0.5)” is about -0.017, and the highest 2% start at about 0.3. This is one part of a sample in which the highest values are shown more often than they occur.
What follows are sequences tested against T1, Sut1 (UniProt P53032) (assay: PBM E-score (8-mer binding enrichment) (E-score (-0.5 to 0.5)); higher = stronger / more preferred TF binding). Conditions: protein concentration: 200 nM; construct: GST-full length.
T1 sequence: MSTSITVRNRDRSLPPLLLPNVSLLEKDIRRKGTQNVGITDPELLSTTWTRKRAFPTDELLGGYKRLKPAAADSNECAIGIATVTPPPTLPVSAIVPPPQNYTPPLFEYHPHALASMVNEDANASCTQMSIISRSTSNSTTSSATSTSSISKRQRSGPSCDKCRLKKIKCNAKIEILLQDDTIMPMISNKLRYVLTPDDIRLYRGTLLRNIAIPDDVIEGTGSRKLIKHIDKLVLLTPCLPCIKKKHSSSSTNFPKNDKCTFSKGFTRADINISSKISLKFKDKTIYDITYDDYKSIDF
In short: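 PURExpress in vitro transcription/translation supplied GST-tagged yeast transcription factors, either full-length or DNA-binding domain. Applied at about 100-200 nM to universal all-10-mer Agilent arrays double-stranded by primer extension, the bound protein was detected with fluorescent anti-GST. E-scores, modified Wilcoxon-Mann-Whitney statistics, were given by the Universal PBM Analysis Suite to ungapped eight-base words pooled with their reverse complements after masliner normalisation.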

Sequence	PBM E-score
CCGACAAG	0.115
CTATTGAA	0.226
AGGAGTCC	0.202
AGTCGGAC	0.337
AACTAGCG	-0.0241
TAGTCGGA	0.317
GCTCTTAC	0.132
AGCATTGA	-0.0961
GCAACTCC	0.299
CGTAGCCC	-0.274
CCCCGGAA	0.216
TATCCGGA	0.39
ATTTGCAG	0.0722
GGCAGAAA	0.0918
AGAGTTTA	0.27
AAACGGGA	0.159
TAATATGA	0.315
GGTTTATA	0.0479
AACAGAGA	-0.0653
AGAATCCA	0.00183
CGCAAACG	-0.00322
TTAATTAA	0.0737
AGCGCCCT	-0.128
GGACTTCA	0.321
ATCCGGAA	0.303

Sequence	PBM E-score
CAGAAGAC	-0.17
GGGACTAC	-0.162
AATTCCAT	0.0698
ACAACGGG	0.0387
CTCGCCAG	-0.204
TGATATAA	0.222
CTCGGACC	0.368
GATAATTA	0.216
AGTTAGCC	0.177
AGGAGCGA	-0.00713
GGAGCGTA	0.0804
CAGTCCCG	-0.0578
ATGATAAA	0.233
GAACGTGC	-0.234
ACATATAT	0.266
GAACGGAA	0.166
ACCGGGAA	0.145
AATAGGCC	0.0314
GGAGCGAA	0.0455
TAAAATAA	0.213
AGGTCCAG	-0.0827
CGGACTCA	0.429
GTCGGAAC	0.134
ACCGGAGT	0.492
CAGCCTAC	-0.0545

Sequence	PBM E-score
ACCCGCCT	-0.184
GGAGTTTA	0.396
AACAGTCA	-0.138
ACGTAACT	0.009
AGGAGCTA	-0.155
CTCCGTTC	0.32
GCGAGAAA	0.0168
AACGGAGC	0.231
CATTATAC	0.151
AGACTTCA	-0.0862
CGTTGGCA	-0.0897
GACATCGC	-0.0981
ATGGCCGG	-0.0767
ATAACGGG	0.0139
GCTCCCCC	-0.444
AAATATGC	0.054
CTCCAAAG	0.0263
CTGCAAGA	-0.136
ATTTCCGA	0.231
CAGGCCTA	-0.108
AAGGTCCG	0.407
ATATATAC	0.31
CTTTAATC	0.183
CGGGAGAC	0.132
ACGGACAT	0.404

Sequence	PBM E-score
GTTTCAAA	0.212
CTCGGAGC	0.389
GCTCCCTA	-0.123
TCCGAGAA	0.407
AACCGGAT	0.222
ATCCGTGA	-0.119
GCCGAGCA	-0.305
AGTAGTGC	-0.185
CAAGAGAA	0.0231
GACTACGA	0.0667
AGAGCGCG	-0.155
ACTGGACT	-0.107
CGGGACTC	0.0911
CACTCACG	-0.0637
AAGAGTTA	0.12
TCTCCGCA	0.225
AGCCTTCG	-0.203
GCGCTAGC	-0.26
GAGTTGTA	0.317
GGACCGTA	-0.172
ACGGAATC	0.252
TGAATACA	0.241
AGGAGTCA	0.0481
CGTCAACG	0.0766
CTTTTCTC	0.107

Sequence	PBM E-score
CCCCCGAA	-0.0826
GATAAACA	0.203
GTTTGGCA	-0.0612
AGGTGTGG	-0.0561
AACTATCT	0.0634
GTCCGCAA	0.298
AGCCGGCG	-0.0364
ACGGTCTA	-0.0922
ATATTTAC	0.282
ATCCGTTA	0.275
CCAGAAAC	-0.0561
CGCCGATC	0.137
CCGGATAA	0.285
CTATACTA	0.21
CTGCGTTC	0.0373
ACCGACAA	0.0505
AGAGTCCT	-0.114
CTCGGAAC	0.182
CTACAAAC	0.0828
CACCCGGA	0.251
CCGGAAAC	0.245
ATAAAGAT	0.328
CGCGCAAC	-0.114
CATAGCCC	-0.196
CGCCGAAA	-0.00015

Sequence	PBM E-score
GATATATC	0.183
GCTACTCC	0.3
AGCCACTG	-0.0195
TAATGAAA	0.154
GTCCCAAC	-0.138
ATGTGGGG	-0.203
CCGCCTAG	-0.166
CGCGAACG	-0.0292
GAATTGTA	0.128
GTTTATTA	0.302
ATTGTCCG	0.359
TAATAAAA	0.332
ACGTCCGG	0.101
CGGACTAC	0.464
CTCCCGAA	-0.0868
CAAAATAA	0.201
CGGACTAG	0.452
GAGGCTAC	-0.349
CCCGTCCA	-0.198
AATTAATA	0.327
GACTCCTC	0.0705
CCCCAATC	-0.327
ATTTCGAC	0.0327
AGCTCCGA	0.464
TAAACTAA	0.323

Sequence	PBM E-score
ACCGCAAT	0.1
TTCGCAAA	0.303
ATCCGGGA	0.0768
CATATATC	-0.0165
CCCGAGAA	0.157
AACGTCTT	-0.113
CCCGAAGG	-0.0908
GAGTTGAA	0.18
CAGTCACA	-0.17
AAAAAACT	0.198
ATCCGAGC	0.0537
GTACGGAC	0.297
GGGAAATA	0.0403
TATTAATA	0.167
AATTCGGC	-0.0483
GGAGTAAC	0.258
AAAATTAA	0.221
GGCCCGCA	-0.113
TACAAATA	0.303
AGAGCACA	-0.0607
AGCCGTGA	-0.0248
CCCGGACA	0.354
ATCGGAGG	0.0998
CTCCGCTA	0.301
TAATTTCA	0.346

Sequence	PBM E-score
ATCCCAGC	-0.107
ACGGGTGA	-0.0761
ACACTAAG	-0.0951
AAAAAGTA	0.125
GTTCCAGA	-0.0427
TAAGAATA	-0.086
GCGGAGCC	0.113
AGCTCCAA	0.0776
GAATTTAC	0.0497
AACTAATA	0.324
CCACGGAG	0.365
CCTTAAAA	0.0539
ATAAGTCG	0.0862
ACTATTTG	0.252
CAGAGAAC	-0.299
ATTTAACG	0.298
GCTCGCAA	-0.101
ACTGCAAG	-0.0394
GACACTCC	0.314
TACGCGTA	-0.0808
CGGTTTTC	0.176
CCCTACCG	-0.233
TCTCGGAA	0.215
AGAACCAT	0.12
AGATATAG	0.18

Sequence	PBM E-score
ACATATAC	0.088
ACATCGGA	0.351
AAATTAAT	0.292
ACCTCGGC	0.0761
CTGCTTGA	-0.153
CACCCTAC	-0.161
AAATAATT	0.338
CCGCGGAA	0.253
ACGCTAAC	-0.22
CAGGTCCG	0.438
GCTGAAGA	-0.00656
CTTGGGGC	-0.245
CCCGACAA	0.173
AGAGAGTA	-0.0447
ACAGTGTC	-0.114
GGCCGTTA	0.137
GTCCGTGA	0.251
ATCAGATG	-0.0902
CGCCGGAA	0.132

— the supplement of paper PMC3334620
